The source of these data is PubChem BioAssay.

Activity calls are given as the source filed them. Unless noted, the rule behind the calls is not given here.

Test [1] is described as follows: compounds binding Alexa647 anti-His antibody – biochemical, small-molecule microarray, 635 nm fluorescence, artefact control for SMM control protein annotation, primary screen (AID 1128).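 Note: score merges feature fluorescence with signal-to-noise for each printed compound spot.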 The conditions noted are these: higher = more signal.
The test system of test [2] is Human papillomavirus type 1a E7 protein (residues 1-88). Kind of test: HPV1a E7 small-molecule binders, primary screen, biochemical, small-molecule microarray, residues 1-88, 635 nm (AID 1129). The conditions noted are these: small-molecule microarray binding, fluorescence 635 nm; higher = more signal.
Test [3] concerns the target Focal adhesion kinase 1 (Homo sapiens) (UniProt Q05397). The experiment in a line: PTK2 protein binding on printed compound slides – biochemical, small-molecule microarray, 635/667 nm fluorescence, BSA, DTT, primary screen (AID 1130).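 Note: composite of spot emission at 667 nm and signal to noise over triplicate slides.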 The conditions noted are these: 635 nm fluorescence, higher = more signal.
Test [4] relates to Fibrinogen (Alexa647-labelled). The experiment in a line: Alexa647-fibrinogen binding to printed small molecules – biochemical, small-molecule microarray, 635/667 nm fluorescence, artefact control for SMM control-protein annotation, profiling panel (AID 1131).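 Note: z-score merges 667 nm fluorescence with per-spot signal-to-noise over triplicate slides.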 Particulars: fibrinogen-A647 binding fluorescence, higher = more signal.
In test [5] the target is Follistatin (Homo sapiens) (UniProt P19883). Kind of test: FST protein binding to printed compounds – biochemical, small-molecule microarray, 635/667 nm fluorescence, primary screen (AID 1132). Particulars: 635 nm fluorescence, higher = more signal.
Sequence of Follistatin (Homo sapiens) (P19883 whole entry, looked up): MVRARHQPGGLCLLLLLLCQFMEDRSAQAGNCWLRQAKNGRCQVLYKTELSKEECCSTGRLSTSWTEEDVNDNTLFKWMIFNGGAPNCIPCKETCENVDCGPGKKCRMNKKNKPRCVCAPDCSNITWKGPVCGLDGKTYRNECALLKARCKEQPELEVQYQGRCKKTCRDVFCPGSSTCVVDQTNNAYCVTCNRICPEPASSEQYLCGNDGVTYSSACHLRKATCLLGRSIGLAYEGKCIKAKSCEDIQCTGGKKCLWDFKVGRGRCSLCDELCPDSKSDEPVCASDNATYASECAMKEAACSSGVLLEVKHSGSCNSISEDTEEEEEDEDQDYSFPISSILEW
In test [6] the target is Fibroblast growth factor 2 (Homo sapiens) (UniProt P09038). Kind of test: basic fibroblast growth factor binding to printed compounds – biochemical, small-molecule microarray, 635/667 nm fluorescence, primary screen (AID 1133). The conditions noted are these: FGF2, fluorescence 635/667, higher = more signal.
Sequence of Fibroblast growth factor 2 (Homo sapiens) (P09038 whole entry, looked up): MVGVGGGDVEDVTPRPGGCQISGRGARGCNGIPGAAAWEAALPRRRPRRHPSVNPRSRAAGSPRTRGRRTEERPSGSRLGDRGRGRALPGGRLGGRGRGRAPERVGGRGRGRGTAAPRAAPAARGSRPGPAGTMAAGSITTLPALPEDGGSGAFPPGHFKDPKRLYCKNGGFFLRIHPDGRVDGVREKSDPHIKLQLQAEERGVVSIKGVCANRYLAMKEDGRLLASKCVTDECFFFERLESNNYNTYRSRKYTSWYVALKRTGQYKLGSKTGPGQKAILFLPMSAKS
Test [7] in a line: JC-1 mitochondrial potential readout, lung cancer cells – cell-based, A549, JC-1 fluorescence, basal, 24 h, 100 nL, profiling panel (AID 1138).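 Note: A549 lung adenocarcinoma cells under basal conditions with no added stimulus; test concentration not given here.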 Particulars: higher = more signal.
The subject of the next test is Lefty1. Kind of test: Lefty1 protein binding to printed compounds – biochemical, small-molecule microarray, 635/667 nm fluorescence, primary screen (AID 1139). Particulars: fluorescence 635/667, higher = more signal.
Test [8] has as its system wheat germ agglutinin (Triticum aestivum), Alexa647-labelled. Kind of test: Alexa647-WGA lectin binding to printed small molecules – biochemical, small-molecule microarray, 635/667 nm fluorescence, artefact control for SMM control-protein annotation, profiling panel (AID 1140).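 Note: score merges 667 nm feature emission with signal to noise over triplicate slides.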 Particulars: WGA-A647 binding, 635 nm fluorescence, higher = more signal.
Test [9] has as its target Luciferin 4-monooxygenase (Photinus pyralis) (UniProt P08659). Kind of test: inhibition of purified Photinus pyralis luciferase – biochemical, luminescence, purified enzyme, 2006 set, primary screen (AID 1141).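 Note: cell-free assay with purified firefly luciferase at 100 ng per well in PBS; test concentration not given here.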 Particulars: purified firefly luciferase, SteadyGlo luminescence, 30 min; higher = more signal, called active from +8 up or from −8 down.
Test [10] relates to Wnt5a (protein binding on small-molecule microarray). The experiment in a line: small molecules binding Wnt5a protein – biophysical, small-molecule microarray, 635/667 nm fluorescence, primary screen (AID 1142).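 Note: fluorescence read at 667 nm with signal to noise per printed feature.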 The conditions noted are these: 635 nm fluorescence, higher = more signal.
Test [11] can be described thus: ATP-based viability of Huh7 replicon cells – cell-based, CellTiter-Glo luminescence, basal, 48 h, cytotoxicity control for HCV replication inhibitor project, primary screen (AID 1143).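 Note: Huh7 hepatoma cells carrying a hepatitis C replication reporter with no stimulus; test concentration not given here.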 The conditions noted are these: higher = more signal, called active from +8 up or from −8 down.
Test [12] can be described thus: Pseudomonas biofilm growth suppression – PAO1 strain, BacTiter-Glo luminescence, LB-PBS, primary screen (AID 1144). Particulars: P. aeruginosa PAO1 biofilm, 12 h, higher = more signal.
A short description of test [13]: basal CRE-LacZ reporter activity in PC12 – cell-based, unstimulated, primary screen (AID 1145). Particulars: no forskolin, luminescence, 4.5 h, higher = more signal, called active from +8 up or from −8 down.
Test [14] is described as follows: forskolin-driven CRE-LacZ activity in PC12 – cell-based, CRE-LacZ reporter, forskolin-stimulated, primary screen (AID 1146).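 Note: PC12 cells with 6xCRE LacZ reporter stimulated by forskolin 10 µM; beta-galactosidase reporter signal reflecting CREB driven transcription.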 The conditions noted are these: luminescence, 4.5 h, higher = more signal, called active from +8 up or from −8 down.
The target of test [15] is Streptavidin (Streptomyces avidinii) (UniProt P22629). The experiment in a line: compounds binding control protein streptavidin – biophysical, small-molecule microarray, 635/667 nm fluorescence, artefact control for SMM compound annotation, primary screen (AID 1147).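 Note: signal reflects streptavidin binding to arrayed compounds as a control protein.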 Particulars: higher = more signal.
Sequence of Streptavidin (Streptomyces avidinii) (P22629 whole entry, looked up): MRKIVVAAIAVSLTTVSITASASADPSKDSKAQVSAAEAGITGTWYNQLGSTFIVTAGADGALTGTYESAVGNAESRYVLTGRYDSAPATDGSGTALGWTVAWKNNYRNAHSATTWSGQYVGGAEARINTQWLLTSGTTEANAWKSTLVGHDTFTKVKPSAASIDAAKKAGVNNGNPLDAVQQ
The nature of test [16]: probe aInhba binding on compound microarray – biochemical, small-molecule microarray, 635/667 nm fluorescence, primary screen (AID 1148).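 Note: score merges 667nm spot fluorescence with signal-to-noise for antibody binding to printed compounds.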 The conditions noted are these: higher = more signal.
Test [17] addresses Torsin-1A (Homo sapiens) (UniProt O14656). The experiment in a line: TOR1A wild-type binding on microarray – cell lysate, small-molecule microarray, lysate, 635/667 nm, primary screen (AID 1149). The conditions noted are these: COS7 hTOR1A-WT lysate, 635 nm fluorescence, higher = more signal.
Test [18] shares this target. Kind of test: torsin A mutant lysate binding on microarrays – cell lysate, small-molecule microarray, COS7 lysate, 635/667 nm fluorescence, primary screen (AID 1150).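 Note: score pools 667 nm emission and signal to noise measuring lysate protein binding.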 Particulars: COS7 hTOR1A mutant lysate, 635 nm fluorescence, higher = more signal.
Test [19] has as its system Sonic hedgehog protein (Shh). The experiment in a line: Sonic hedgehog microarray binding compounds – biochemical, small-molecule microarray, 635/667 nm fluorescence, primary screen (AID 1151).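 Note: Shh protein binding to compounds spotted on small-molecule microarray slides; score combines spot fluorescence intensity with signal-to-noise across triplicate slides.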 Particulars: 635 nm fluorescence, higher = more signal.

Sequence of Luciferin 4-monooxygenase (Photinus pyralis) (P08659 whole entry, looked up): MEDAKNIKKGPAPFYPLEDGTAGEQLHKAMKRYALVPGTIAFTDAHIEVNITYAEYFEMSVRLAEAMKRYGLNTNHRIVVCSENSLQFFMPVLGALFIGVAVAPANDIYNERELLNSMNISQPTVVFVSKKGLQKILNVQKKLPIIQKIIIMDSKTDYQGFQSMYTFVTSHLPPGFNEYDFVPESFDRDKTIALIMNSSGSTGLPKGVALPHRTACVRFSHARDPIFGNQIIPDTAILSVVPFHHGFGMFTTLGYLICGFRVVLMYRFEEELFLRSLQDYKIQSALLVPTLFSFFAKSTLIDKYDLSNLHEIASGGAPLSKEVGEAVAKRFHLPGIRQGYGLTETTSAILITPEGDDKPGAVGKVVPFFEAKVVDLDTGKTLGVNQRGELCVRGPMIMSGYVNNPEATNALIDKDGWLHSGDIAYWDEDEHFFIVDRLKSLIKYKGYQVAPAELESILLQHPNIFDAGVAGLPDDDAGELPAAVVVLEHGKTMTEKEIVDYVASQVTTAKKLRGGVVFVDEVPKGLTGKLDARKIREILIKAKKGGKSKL
Sequence of Focal adhesion kinase 1 (Homo sapiens) (Q05397 whole entry, looked up): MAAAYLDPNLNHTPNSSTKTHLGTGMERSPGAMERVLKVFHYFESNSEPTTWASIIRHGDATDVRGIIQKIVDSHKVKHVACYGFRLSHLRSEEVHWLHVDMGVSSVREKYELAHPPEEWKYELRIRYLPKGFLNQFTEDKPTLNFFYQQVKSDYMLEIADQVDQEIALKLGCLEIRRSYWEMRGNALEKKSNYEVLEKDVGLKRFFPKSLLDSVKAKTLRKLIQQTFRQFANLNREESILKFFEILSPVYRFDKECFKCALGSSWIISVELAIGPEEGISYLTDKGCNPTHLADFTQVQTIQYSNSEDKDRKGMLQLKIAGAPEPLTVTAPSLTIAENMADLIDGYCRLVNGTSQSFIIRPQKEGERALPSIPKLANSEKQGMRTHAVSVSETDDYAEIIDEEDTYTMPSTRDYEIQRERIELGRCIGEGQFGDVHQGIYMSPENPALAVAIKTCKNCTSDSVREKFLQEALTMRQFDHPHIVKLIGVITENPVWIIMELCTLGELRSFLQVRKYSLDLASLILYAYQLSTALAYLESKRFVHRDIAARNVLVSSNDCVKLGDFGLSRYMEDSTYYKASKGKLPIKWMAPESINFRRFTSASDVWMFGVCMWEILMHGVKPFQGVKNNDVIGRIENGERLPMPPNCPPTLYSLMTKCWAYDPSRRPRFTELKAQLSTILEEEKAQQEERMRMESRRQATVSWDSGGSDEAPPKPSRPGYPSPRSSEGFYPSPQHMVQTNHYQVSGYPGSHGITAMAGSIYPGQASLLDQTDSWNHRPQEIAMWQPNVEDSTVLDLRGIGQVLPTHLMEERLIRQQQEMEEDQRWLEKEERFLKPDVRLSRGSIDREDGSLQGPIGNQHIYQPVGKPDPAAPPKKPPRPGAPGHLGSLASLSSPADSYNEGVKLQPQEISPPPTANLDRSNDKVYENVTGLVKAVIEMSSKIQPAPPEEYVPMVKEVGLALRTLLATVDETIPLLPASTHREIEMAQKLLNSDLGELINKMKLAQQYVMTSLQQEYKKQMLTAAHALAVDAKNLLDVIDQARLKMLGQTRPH
Sequence of Torsin-1A (Homo sapiens) (O14656 whole entry, looked up): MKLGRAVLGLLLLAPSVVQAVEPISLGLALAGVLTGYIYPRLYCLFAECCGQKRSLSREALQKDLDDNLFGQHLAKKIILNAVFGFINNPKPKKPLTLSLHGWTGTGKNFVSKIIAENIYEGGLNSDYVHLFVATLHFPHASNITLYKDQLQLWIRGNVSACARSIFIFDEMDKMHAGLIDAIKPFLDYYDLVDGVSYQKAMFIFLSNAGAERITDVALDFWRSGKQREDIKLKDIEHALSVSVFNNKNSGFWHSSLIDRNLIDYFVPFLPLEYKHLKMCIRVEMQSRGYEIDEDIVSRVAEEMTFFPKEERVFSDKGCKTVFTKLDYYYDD

Take `COCCOC(=O)N1C(=O)[C@@]2(c3cc(C#CC4=CCCCC4)ccc31)[C@H](C(=O)N1CCc3cc(OC)c(OC)cc3C1)[C@H]1C(=O)O[C@H](c3ccccc3)[C@H](c3ccccc3)N1[C@@H]2c1ccc(O)cc1`: the composite z-score is 1.62 in test [1]; 1.2 in test [2]; 0.596 in [3]; 0.947 in test [4]; 0.861 in [5]; 0.998 in [6]. Further, the composite z-score in the test with Lefty1 was determined as 0.917; in [8], 0.854; in test [10] it was 0.718; in [15] it was 1.85; in [16] it was 0.467; in the test with Torsin-1A (Homo sapiens) [17] it was 0.544. Further, the composite z-score was 1.23 with Torsin-1A (Homo sapiens) [18] and 1.67 in [19]. The z-score was -0.608 in test [7]; -0.914 (inactive) in test [9]; -0.447 (inactive) in test [11]; 0.108 (inactive) in test [12]; -0.321 (inactive) in test [13]; -0.539 (inactive) in test [14].
Regarding `COCCOC(=O)N1C(=O)[C@@]2(c3cc(C#Cc4ccc(OC)cc4)ccc31)[C@H](c1ccc(OCCO)cc1)N1[C@H](c3ccccc3)[C@H](c3ccccc3)OC(=O)[C@H]1[C@@H]2C(=O)N1CCCCCCC1`, the composite z-score in [1] was -0.252; in test [2], 1.2; in [3], 1.4; in [4], 0.636; in test [5], 1.36; in test [6], 1.24. The composite z-score came out at 1.36 in the test on Lefty1; 1.01 in [8]; 0.713 in [10]; 2.42 in test [15]; 1.65 in test [16]; 0.666 with Torsin-1A (Homo sapiens) [17]. Besides, the composite z-score is 1.71 with Torsin-1A (Homo sapiens) [18] and 2.02 in [19]. Also, the z-score in [7] was -0.625; in test [9], -2.14 (inactive); in test [11], -3.28 (inactive); in test [12] it was -1.44 (inactive); in [13] it was 0.891 (inactive); in test [14] it was -0.498 (inactive).
On to `CC=CC(O)C1C=CC2C(=O)N(C)C(=O)C2N1NC(=O)OC(C)(C)C` (stereo not given), for which the composite z-score was 0.831 in test [1]; 0.347 in [2]; -0.116 in [3]; 0.516 in test [4]; 0.767 in test [5]; 0.812 in test [6]. Further, the composite z-score was 0.0938 in the test on Lefty1; 0.838 in test [8]; 0.155 in test [10]; 0.32 in [15]; 0.038 in test [16]; 0.831 in the test with Torsin-1A (Homo sapiens) [17]. In addition, the composite z-score in the test with Torsin-1A (Homo sapiens) [18] stood at 0.229; in [19] it was 0.0729. Besides, the z-score in [7] was -0.559; in test [9], -0.645 (inactive); in test [11], 0.477 (inactive); in test [12], 0.433 (inactive); in test [13], 1.01 (inactive); in test [14] it was 0.742 (inactive).
For the compound `CCC[C@@H]1C=C(C(=O)OCC)[C@H](c2ccccc2)N1S(=O)(=O)c1ccc(C)cc1`, the composite z-score came to 0.796 in test [1]; 1.14 in test [2]; 0.898 in test [3]; 0.979 in test [4]; 0.947 in [5]; 0.538 in test [6]. Moreover, the composite z-score is 0.565 with Lefty1; 1.2 in test [8]; 0.539 in test [10]; 0.795 in [15]; 0.436 in test [16]; 0.131 with Torsin-1A (Homo sapiens) [17]. The composite z-score is 0.373 with Torsin-1A (Homo sapiens) [18] and 0.203 in [19]. Moreover, the z-score in test [7] was 2.03; in test [9], 1.41 (inactive); in test [11], -4.29 (inactive); in test [12], 1.18 (inactive); in test [13], -0.527 (inactive); in test [14], -0.578 (inactive).
Turning to `COCCOC(=O)N1C(=O)[C@@]2(c3ccccc31)[C@H](c1ccc(OCCO)cc1)N1[C@H](c3ccccc3)[C@H](c3ccccc3)OC(=O)[C@H]1[C@@H]2C(=O)N1CCN(c2ncccn2)CC1`, the composite z-score in test [1] is 0.46; in test [2], 1.2; in [3], 0.929; in test [4], 0.869; in [5], 1.43; in [6] it was 1.69. The composite z-score came to 1.37 in the test with Lefty1; 1.04 in test [8]; 0.453 in test [10]; 0.826 in test [15]; 0.134 in test [16]; 0.819 with Torsin-1A (Homo sapiens) [17]. Also, the composite z-score with Torsin-1A (Homo sapiens) [18] amounted to 0.794; in test [19] it was 1.86. In addition, the z-score in test [7] is -1.03; in [9], -0.135 (inactive); in test [11] it was -2 (inactive); in [12] it was -0.266 (inactive); in test [13], 0.22 (inactive); in test [14], 4.01 (inactive).
